Measured values from PubChem BioAssay.
Activity calls are given as the source filed them.

Experiments:
[1] = test system: PRMT1 (protein arginine N-methyltransferase 1); assay: small molecules binding arginine methyltransferase PRMT1 – biochemical, small-molecule microarray, 635 nm fluorescence, primary screen (AID 1088); conditions: higher = more signal;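 note: binding of Prmt1 protein to compounds spotted on small-molecule microarray slides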
[2] = growth effects on S. cerevisiae YJM789 – YJM789 clinical isolate, OD600, 24 h, basal, primary screen (AID 1089); conditions: higher = more signal, called active from +8 up or from −8 down;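 note: growth of clinical yeast isolate S. cerevisiae YJM 789 seeded 1000 cells per well; test concentration not given here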
[3] = S. pombe growth modifiers, basal conditions – strain 972, OD600, 24 h, no modulator, primary screen (AID 1090);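 note: basal condition with compound alone and no growth modifier present; test concentration not given here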; conditions: S. pombe 972 growth, higher = more signal, called active from +8 up or from −8 down
[4] = budding yeast growth modifiers under rapamycin – strain BY4716, OD600, 96 h, primary screen (AID 1091); note: test concentration not given here; conditions: S. cerevisiae BY4716 + rapamycin, higher = more signal, called active from +8 up or from −8 down
[5] = target: Torsin-1A-interacting protein 2 (Homo sapiens) (UniProt Q8NFQ8); assay: small molecules binding lysate-expressed LULL1 – cell lysate, human LULL1 lysate, 635/667 nm fluorescence, primary screen (AID 1092); conditions: small-molecule microarray, hLULL1 lysate binding, 635 nm fluorescence; higher = more signal;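 note: probe is lysate of COS7 cells overexpressing human LULL1; score merges per-feature 667 nm fluorescence with signal-to-noise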
Chain of Torsin-1A-interacting protein 2 (Homo sapiens) (Q8NFQ8 whole entry, looked up): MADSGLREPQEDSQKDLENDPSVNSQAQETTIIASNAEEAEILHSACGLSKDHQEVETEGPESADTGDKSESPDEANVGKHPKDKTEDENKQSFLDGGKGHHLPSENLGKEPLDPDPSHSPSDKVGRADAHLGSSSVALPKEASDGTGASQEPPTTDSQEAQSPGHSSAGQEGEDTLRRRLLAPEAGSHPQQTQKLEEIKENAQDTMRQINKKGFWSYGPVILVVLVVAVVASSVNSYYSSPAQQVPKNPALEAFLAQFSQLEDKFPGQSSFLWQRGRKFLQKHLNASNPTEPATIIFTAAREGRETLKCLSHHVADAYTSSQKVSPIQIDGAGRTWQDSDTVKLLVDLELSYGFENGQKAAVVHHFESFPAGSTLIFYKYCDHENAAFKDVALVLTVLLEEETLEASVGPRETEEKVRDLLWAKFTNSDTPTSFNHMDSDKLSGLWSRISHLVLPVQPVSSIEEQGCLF

[6] = optical density change of DRC41 E. coli – strain DRC41, OD650, 24 h, E. coli filamentation project, primary screen (AID 1093);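 note: MC1000 strain lacking acrAB efflux and sulA so SOS filamentation is blocked; test concentration not given here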; conditions: E. coli DRC41 growth, higher = more signal, called active from +8 up or from −8 down
[7] = probe aLefty2 binding to arrayed compounds – biochemical, biotinylated probe, 635/667 nm fluorescence, primary screen (AID 1094); conditions: small-molecule microarray, higher = more signal;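 note: score merges spot fluorescence near 667 nm with spot signal-to-noise ratio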
[8] = test system: Noggin (protein binding on small-molecule microarray); assay: small molecules binding Noggin protein – biochemical, 635/667 nm fluorescence, primary screen (AID 1095); conditions: 635 nm fluorescence, higher = more signal;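 note: score merges 667 nm feature fluorescence with signal to noise over triplicate slides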
[9] = target: Neurogenic locus notch homolog protein 3 (Homo sapiens) (UniProt Q9UM47); assay: small molecules binding NOTCH3 protein – biochemical, 635/667 nm fluorescence, primary screen (AID 1096); conditions: small-molecule microarray, 635 nm fluorescence, higher = more signal
Chain of Neurogenic locus notch homolog protein 3 (Homo sapiens) (Q9UM47 whole entry, looked up): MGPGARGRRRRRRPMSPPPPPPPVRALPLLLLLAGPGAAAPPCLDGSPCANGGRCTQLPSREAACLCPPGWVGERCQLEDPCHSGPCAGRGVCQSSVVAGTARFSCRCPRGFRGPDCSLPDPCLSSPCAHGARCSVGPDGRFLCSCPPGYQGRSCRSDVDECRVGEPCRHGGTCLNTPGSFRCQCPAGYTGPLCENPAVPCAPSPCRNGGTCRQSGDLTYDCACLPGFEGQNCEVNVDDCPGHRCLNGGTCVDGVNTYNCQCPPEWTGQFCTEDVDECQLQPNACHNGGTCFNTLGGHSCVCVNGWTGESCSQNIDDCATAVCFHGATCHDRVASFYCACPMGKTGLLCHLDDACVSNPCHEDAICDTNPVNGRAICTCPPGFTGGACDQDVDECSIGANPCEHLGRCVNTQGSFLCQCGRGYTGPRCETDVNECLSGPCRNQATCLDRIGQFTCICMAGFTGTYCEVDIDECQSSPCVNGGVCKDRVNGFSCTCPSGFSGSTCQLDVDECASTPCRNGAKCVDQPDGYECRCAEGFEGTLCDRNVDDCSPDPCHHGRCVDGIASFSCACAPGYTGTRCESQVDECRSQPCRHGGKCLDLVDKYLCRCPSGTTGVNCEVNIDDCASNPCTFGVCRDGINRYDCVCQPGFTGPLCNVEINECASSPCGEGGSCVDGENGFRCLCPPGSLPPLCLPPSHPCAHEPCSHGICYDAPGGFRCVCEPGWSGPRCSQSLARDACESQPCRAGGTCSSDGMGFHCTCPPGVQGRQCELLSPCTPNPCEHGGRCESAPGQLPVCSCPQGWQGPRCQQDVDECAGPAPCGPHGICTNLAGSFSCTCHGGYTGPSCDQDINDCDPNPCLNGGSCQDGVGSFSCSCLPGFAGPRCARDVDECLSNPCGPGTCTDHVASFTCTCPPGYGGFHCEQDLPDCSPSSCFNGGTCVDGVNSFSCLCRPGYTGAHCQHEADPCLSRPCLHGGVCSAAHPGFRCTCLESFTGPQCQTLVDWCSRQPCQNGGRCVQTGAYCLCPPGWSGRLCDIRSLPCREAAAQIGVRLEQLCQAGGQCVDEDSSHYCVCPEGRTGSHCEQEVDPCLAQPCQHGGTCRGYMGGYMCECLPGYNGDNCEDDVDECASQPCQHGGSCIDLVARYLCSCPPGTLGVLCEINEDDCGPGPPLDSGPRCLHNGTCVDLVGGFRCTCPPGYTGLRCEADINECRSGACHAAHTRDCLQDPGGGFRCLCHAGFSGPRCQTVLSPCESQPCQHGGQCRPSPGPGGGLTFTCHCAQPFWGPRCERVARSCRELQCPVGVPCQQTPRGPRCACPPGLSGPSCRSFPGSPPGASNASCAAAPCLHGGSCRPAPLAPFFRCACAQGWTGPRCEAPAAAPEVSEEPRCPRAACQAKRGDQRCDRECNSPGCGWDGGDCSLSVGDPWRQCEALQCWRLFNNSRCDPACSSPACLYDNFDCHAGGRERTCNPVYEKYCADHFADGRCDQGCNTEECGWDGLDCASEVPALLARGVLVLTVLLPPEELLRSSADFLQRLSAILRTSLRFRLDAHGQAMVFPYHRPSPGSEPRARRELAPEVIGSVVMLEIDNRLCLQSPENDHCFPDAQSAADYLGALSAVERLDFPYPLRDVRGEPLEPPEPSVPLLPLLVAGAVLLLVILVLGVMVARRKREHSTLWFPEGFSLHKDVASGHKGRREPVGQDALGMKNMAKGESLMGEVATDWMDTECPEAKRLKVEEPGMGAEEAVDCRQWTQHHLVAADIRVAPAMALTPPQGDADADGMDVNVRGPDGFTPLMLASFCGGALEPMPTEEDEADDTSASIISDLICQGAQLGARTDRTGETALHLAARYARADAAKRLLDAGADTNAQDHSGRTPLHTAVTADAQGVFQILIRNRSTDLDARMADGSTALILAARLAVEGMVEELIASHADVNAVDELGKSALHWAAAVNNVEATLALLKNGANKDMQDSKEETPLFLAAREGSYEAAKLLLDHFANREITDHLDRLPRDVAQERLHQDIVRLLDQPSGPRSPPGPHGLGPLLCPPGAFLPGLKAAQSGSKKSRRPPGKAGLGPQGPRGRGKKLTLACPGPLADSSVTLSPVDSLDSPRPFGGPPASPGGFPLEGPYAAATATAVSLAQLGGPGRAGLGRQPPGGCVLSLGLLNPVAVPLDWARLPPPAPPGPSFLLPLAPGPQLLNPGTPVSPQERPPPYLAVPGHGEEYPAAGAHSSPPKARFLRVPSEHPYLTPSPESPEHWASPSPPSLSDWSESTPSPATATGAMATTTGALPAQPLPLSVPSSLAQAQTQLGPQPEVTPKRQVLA

[10] = probe aEGFR binding to arrayed compounds – biochemical, biotinylated probe, 635/667 nm fluorescence, primary screen (AID 1097); conditions: small-molecule microarray, higher = more signal;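 note: probe is a biotinylated anti-EGFR antibody binding compounds printed on slides; score combines fluorescence near 667 nm and signal to noise of each spot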

| Structure (SMILES) | composite z-score [1] | z-score [2] | z-score [3] | z-score [4] | composite z-score [5] | z-score [6] | composite z-score [7] | composite z-score [8] | composite z-score [9] | composite z-score [10] |
| --- | --- | --- | --- | --- | --- | --- | --- | --- | --- | --- |
| C[C@H]1CC[C@@H](C(=O)O)N[C@@H]1c1ccc(C#CCN(C)C)cc1 | -0.521 | 1.07 (inactive) | -0.509 (inactive) | -0.434 (inactive) | -0.141 | 0.657 (inactive) | -0.128 | 0.102 | 0.498 | -0.0564 |
| O=C(NN=C1C[C@@H](O)[C@@H](O)[C@@H]2[C@@H]3C(=O)N(c4cccc(Oc5ccccc5)c4)C(=O)[C@@H]3CC[C@H]12)OCc1ccccc1 | -0.425 | 0.686 (inactive) | -0.141 (inactive) | -0.669 (inactive) | 0.415 | 1.24 (inactive) | -0.0812 | 0.53 | 0.305 | -0.152 |
| CCCNC(=O)OC[C@H]1O[C@H](CCON=C[C@@H](OC)[C@H](C)C=CCC(=O)OC)C=C[C@@H]1Oc1ccc(OC)cc1 | 1.17 | -1.01 (inactive) | 0.141 (inactive) | -0.0988 (inactive) | 0.524 | 0.294 (inactive) | -0.0519 | 0.194 | -0.31 | -0.136 |
| CCOC(=O)NN=C1C[C@@H](O)[C@@H](O)[C@@H]2[C@@H]3C(=O)N(C(C)(C)C)C(=O)[C@@H]3CC[C@@H]12 | -0.172 | -1.04 (inactive) | 0.213 (inactive) | -0.626 (inactive) | -0.786 | 0.572 (inactive) | -0.0569 | 0.261 | -0.861 | 0.0021 |
| C[C@@H]1C=CCC(=O)OC[C@H](C)C(=O)N2CCC[C@H]2C(=O)OC1 | 1.54 | -0.407 (inactive) | 0.334 (inactive) | 0.356 (inactive) | 0.0414 | 0.325 (inactive) | -0.0971 | 1.7 | 0.677 | 0.228 |
| CCCC=C(CCC)[C@@H](NC(=O)c1ccc(-c2ccccc2)cc1)c1ccc(C(=O)OC)cc1 | 0.665 | 0.806 (inactive) | 1.77 (inactive) | 1.93 (inactive) | 3.33 | -0.665 (inactive) | 0.0997 | 0.0811 | 1.07 | -0.022 |
| COCC1=C2[C@@H](CCc3ccccc3)OB(O)C[C@@H]2n2c(=O)n(-c3ccccc3)c(=O)n2C1 | -0.162 | 0.114 (inactive) | -0.591 (inactive) | -0.644 (inactive) | 0.332 | 0.203 (inactive) | -0.166 | 0.264 | -0.26 | -0.145 |
| COC(=O)[C@@]1(Cc2ccc(F)cc2)[C@@H]2C(=CC(=O)[C@H]2CC(=O)C(=O)N(C)C)CN1C(=O)c1ccccc1 | 1.14 | 1 (inactive) | 1.84 (inactive) | 8.71 (active) | 3.5 | -0.399 (inactive) | 0.393 | 0.171 | 1.02 | 0.396 |
| CCOC(=O)CCN1C(=O)[C@H]2[C@H]3[C@H](O)[C@H](O)CC(=NOC[C@@H](O)COCc4ccco4)[C@H]3CC[C@H]2C1=O | 1.46 | -0.114 (inactive) | -3.86 (inactive) | -0.86 (inactive) | 0.756 | 0.09 (inactive) | -0.188 | 0.474 | 0.921 | 0.0649 |
| COC(=O)[C@H](C)NC(=O)CCC1CC(OC(=O)NCc2cccc3ccccc23)CC2(CCCC(COC(=O)NCC3CCCCC3)O2)O1 (stereo not given in full) | 1.55 | -0.0166 (inactive) | 0.633 (inactive) | -0.825 (inactive) | 3.37 | -0.639 (inactive) | -0.114 | 0.918 | 1.06 | 0.0278 |
| COc1ccccc1CN1C(=O)c2ccccc2[C@@]2(Cc3ccccc3N(C(C)C)C2=O)[C@@H]1c1ccc(CO)cc1 | 0.303 | -1.69 (inactive) | -0.373 (inactive) | -1.34 (inactive) | -0.114 | 1.26 (inactive) | -0.0999 | -0.0723 | -0.186 | -0.194 |
| CCCNC(=O)[C@@H]1c2ccccc2C(=O)N(Cc2ccccc2Cl)[C@H]1c1ccc(CO)cc1 | 1.55 | -0.0545 (inactive) | -0.64 (inactive) | 0.152 (inactive) | 2.47 | 2.2 (inactive) | 0.102 | 0.751 | 1.05 | 0.116 |
| C=C(/C(=C/C[C@H](OC(=O)c1ccncc1)c1ccc(OCCO)cc1)c1cnc2ccccc2c1)C(C)C | 1.55 | -0.442 (inactive) | -1.82 (inactive) | 0.706 (inactive) | 1.12 | -0.13 (inactive) | -0.0985 | 1.48 | 1.03 | -0.0251 |
| CC(C)CON=C1C[C@@H](O)[C@@H](O)[C@@H]2[C@@H]3C(=O)N(C[C@@H]4CCCO4)C(=O)[C@@H]3CC[C@H]12 | 0.976 | -1.04 (inactive) | 0.042 (inactive) | -0.435 (inactive) | 1.39 | 0.134 (inactive) | -0.234 | 0.468 | 0.668 | -0.0191 |
| CCc1cc2c(nc1CC)CCN(CCC(C)=NOC[C@@H](O)[C@H]1O[C@@H]3OC(C)(C)O[C@@H]3[C@H]1O)C2 | 0.85 | -1.63 (inactive) | 0.24 (inactive) | -0.282 (inactive) | 0.767 | 0.71 (inactive) | -0.175 | 0.276 | 0.0003 | -0.0343 |
| CC(=O)OC[C@H]1O[C@H](CCON=C(C)CCN2CCc3nc(-c4ccccc4)c(-c4ccccc4)cc3C2)C=C[C@@H]1OC(C)=O | 1.25 | -1.92 (inactive) | -0.757 (inactive) | -4.46 (inactive) | 1.26 | 0.901 (inactive) | -0.0258 | 0.169 | 0.0346 | -0.0549 |
| C[C@@H]1CCC2C(=O)N(Cc3ccccc3)C[C@@H](O)CN2[C@H]1c1ccc(Br)cc1 (stereo not given in full) | 1.39 | -1.91 (inactive) | -3.75 (inactive) | -0.26 (inactive) | 1.5 | 0.369 (inactive) | -0.23 | 0.542 | 0.158 | -0.115 |
| CC(C)(C)OC(=O)CC[C@]1(C(N)=O)COC(c2ccc(OCCCO)cc2)=N1 | 1.09 | 0.0433 (inactive) | -0.391 (inactive) | 0.0262 (inactive) | 3.09 | 0.308 (inactive) | 0.65 | 0.115 | 0.849 | 0.34 |
| CCOC(=O)NN=C1C[C@@H](O)[C@@H](O)[C@@H]2[C@@H]3C(=O)N(C[C@@H]4CCCO4)C(=O)[C@@H]3CC[C@@H]12 | 0.0939 | 0.822 (inactive) | -0.408 (inactive) | 0.256 (inactive) | 0.375 | 0.757 (inactive) | -0.0458 | 0.642 | 0.697 | -0.0681 |
| CC(C)=CCCC(C)=CCON=C1C[C@@H](O)[C@@H](O)[C@@H]2[C@@H]3C(=O)N(C[C@@H]4CCCO4)C(=O)[C@@H]3CC[C@@H]12 | 1.54 | -0.224 (inactive) | 0.574 (inactive) | -0.618 (inactive) | 2.34 | 0.325 (inactive) | -0.133 | 1.3 | 1.01 | -0.0556 |
| CCOC(=O)[C@H](CC(C)C)NC(=O)CCC1CC(OC(=O)NCc2cccc3ccccc23)CC2(CCCC(COC(=O)NCCN3CCOCC3)O2)O1 (stereo not given in full) | 1.57 | -1.26 (inactive) | 0.557 (inactive) | -1.04 (inactive) | 2.36 | -0.737 (inactive) | -0.173 | 0.344 | 1.11 | -0.0828 |
| CC1CC/C=C\[C@H]2OC34C=CCN(C(C)C)C(=O)[C@H]3N(CCCO)C(=O)[C@@H]4C2C(=O)O1 (stereo not given in full) | 1.04 | -1.36 (inactive) | -1.14 (inactive) | -0.24 (inactive) | 1.29 | 1.14 (inactive) | 0.131 | -1.42 | -0.344 | -0.214 |
| COC(=O)C1=C(C)N(Cc2ccccc2)[C@]23O[C@](C(=O)OC)(C(=O)N2[C@@H]1c1ccccc1)[C@H]1CCOC(=O)[C@H]13 | 0.33 | 0.828 (inactive) | 0.494 (inactive) | 1.71 (inactive) | 0.257 | 0.308 (inactive) | -0.0638 | 0.648 | 1.07 | -0.0152 |
| CC(CCN1CCCCc2nc(C)c(C)cc21)=NOC(C)CN1CCCCc2nc(C)c(C)cc21 (stereo not given) | 1.52 | -1.32 (inactive) | -1.49 (inactive) | 0.187 (inactive) | 2.37 | -0.0919 (inactive) | -0.0101 | 1.04 | 1.07 | 0.272 |
| CC(C)CN1CCc2nc(-c3ccccc3)c3c(c2CC1)CO[C@@H](C)C3 | -0.36 | 0.175 (inactive) | -0.327 (inactive) | -0.378 (inactive) | -0.39 | 0.102 (inactive) | 0.061 | 0.364 | 0.0668 | 0.0657 |
| COC(=O)[C@H](C)NC(=O)CCC1CC(OC(=O)NCCc2ccc(F)cc2)CC2(CCCC(COC(=O)NCCc3ccc(Cl)cc3)O2)O1 (stereo not given in full) | 1.24 | 0.86 (inactive) | 0.812 (inactive) | 1.2 (inactive) | 2.39 | 0.126 (inactive) | -0.0237 | 0.244 | 1.12 | -0.0989 |
| CCN1C(=O)[C@H]2[C@H]3[C@H](O)[C@H](O)CC(=NOC[C@@H](C)[C@H](OCc4ccccc4)C(C)C)[C@@H]3CC[C@H]2C1=O | 0.607 | -1.05 (inactive) | -4.13 (inactive) | -0.673 (inactive) | 0.8 | 0.568 (inactive) | -0.145 | 0.355 | 0.457 | -0.0936 |
| C=CCOC(=O)[C@H]1[C@@H]2C(=O)O[C@@H](c3ccccc3)[C@@H](c3ccccc3)N2[C@@H](c2ccc(OCCOC(=O)[C@H]3C[C@H]4C(=O)N5CCC[C@H]5C(=O)N4[C@H]3c3cccc(OCCO)c3)cc2)[C@]12C(=O)Nc1ccc(I)cc12 | 1.53 | -0.104 (inactive) | -0.77 (inactive) | 0.289 (inactive) | 3.41 | -0.301 (inactive) | 1.35 | 1.49 | 1.12 | 0.938 |
| COC(=O)[C@@]1(Cc2ccccc2)[C@H]2c3cc(C(=O)N4CCCC4)n(Cc4ccccn4)c3C[C@H]2CN1C(=O)c1ccccc1 | 1.57 | 0.263 (inactive) | 0.296 (inactive) | 0.513 (inactive) | 4 | -0.301 (inactive) | 0.614 | 0.856 | 1.14 | 0.211 |
